Measurements: publication PMC6212790, “How bacterial xenogeneic silencer rok distinguishes foreign from self DNA in its resident genome”
In all, about 33,000 sequences were measured (“e-score”: median about -0.038, highest 2% from about 0.33 on). The sample as a whole holds a higher share of the highest values than the screen did.

The sequences below were run against T1, GST-Rok-C97-191 (Bacillus subtilis subsp. subtilis str. …, UniProt O34857 97-191) (assay: protein binding microarray; Rok is a gene silencer of Bacillus subtilis; high values mean tight binding). Details: protein: recombinant; tags: GST (pTH5325, pDEST15-Magic modified); dsDNA, one strand shown.
T1 sequence: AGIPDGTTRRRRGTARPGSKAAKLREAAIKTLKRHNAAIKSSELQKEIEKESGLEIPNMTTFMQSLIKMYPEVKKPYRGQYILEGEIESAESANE
How it was run: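 Every oligonucleotide joins a 25-mer constant primer to a 35-mer variable part drawn from a de Bruijn sequence of order 10, so each non-palindromic 8-mer appears at least 32 times and each palindromic 8-mer 16 times. The preference for every 8-mer is reported as a unitless, rank-based enrichment score (E-score). This score spans 0.5 for the most favored 8-mer to −0.5 for the most disfavored.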

Sequence	binding signal [E-score]
CTAATAAG	0.127
CCACGCTC	-0.0229
CGTAACAG	0.131
AAGTAGGA	0.0873
ACTGCCCT	-0.164
TAAAACTA	0.334
CACATTAG	0.175
AGAACTAA	0.259
ATTACTAA	0.326
AGACTAGA	0.199
GAATAGCC	-0.126
AGCGGACG	0.000189
CGAACTAG	0.299
ATACCTAG	0.253
AAGTAAAC	0.116
AACCCACT	0.0905
GTATATCA	0.216
ATATTTAG	0.201
CGAAAACA	0.348
CTTCTACC	0.348
AAAAAATG	-0.032
ATATATCG	0.366
TCTATGCA	0.172
ACCCATGC	-0.182
ATATTTTG	0.237

Sequence	binding signal [E-score]
CGTAGATA	0.21
GCGGGAGA	-0.111
CGTATTTA	0.318
ACGGAAGG	-0.162
CACTAACG	-0.157
GATAATAA	0.174
AAGGTTGG	-0.0102
AATTGTTA	0.234
AAAATATT	0.327
CGATGACC	-0.125
CGTACAAA	0.236
GCGGCCAA	-0.114
CTGGGAAA	-0.136
TAATTCAA	0.168
GTAATATA	0.335
AAAACCAA	0.0758
AATATCTC	0.28
CAGTTTCA	-0.125
CCTATATA	0.283
GGAAAACA	-0.00212
AGATAGAC	0.0495
GGTCCTTA	0.0575
CTATTGTC	-0.0498
ACTATATC	0.284
GAAAGTAC	0.35

Sequence	binding signal [E-score]
AGTATCGA	0.174
ACCGTAGT	0.0984
CGTTCCGA	-0.149
TTGTAAAA	0.265
AATTTACC	0.345
TTCTTCAA	-0.0566
AATACTGT	0.083
CAATATAC	0.243
ATAATATG	0.244
GAATAGAA	0.209
CCTACTAG	0.18
TGTACTAA	0.191
AGTACAAA	0.342
CAATATAA	0.295
GTATTAAA	0.158
AATACTAC	0.383
GCCTACTA	0.229
AAATAGCG	0.13
AATGTCGT	-0.087
ATTAGCAC	0.0299
TCGGGCCA	-0.12
CCCAACTA	0.257
AGAAGACA	0.059
AATACTAT	0.35
CGTCAACC	-0.182

Sequence	binding signal [E-score]
ATTTTTCG	0.181
GCCGCGCA	-0.14
CCTACTAA	0.101
GCATATTA	0.153
AACTGAAC	0.106
ATAATTAT	0.137
AATCTAGG	0.171
CGTAAGTA	0.16
ATATAAAC	0.33
GAGTAAAA	0.269
AGAGCTAA	0.148
CCTAATAA	-0.00276
CCTTAGGA	0.047
ATACCACG	0.0833
AAAAGCAA	0.148
TAACTAGA	0.247
AATTATAC	0.348
AGTCAAAG	-0.141
CTAATATA	0.36
GACTACGA	0.0584
ATAAAAAT	0.28
AGATAGTG	0.174
ATATATGA	0.329
AAATCTTC	0.0559
AACGCAAA	-0.043

Sequence	binding signal [E-score]
AGATACCG	0.171
AAAAATAG	0.2
CAAGCAGA	0.0345
ACCGGAAA	-0.1
CTGCTATA	0.039
CCTTACCA	-0.0792
CTGGGAAG	-0.0965
AGAATTTG	0.161
TGAGGCAA	-0.148
AGCTAATA	0.366
AAGAGAGA	-0.188
AGTATATG	0.264
TTAGAAAA	0.263
ATTCCGGG	-0.0619
AAATAGAG	-0.0395
ACTACAAC	0.295
ATAATACC	0.197
GAGAATGA	0.00699
CATCTACA	0.0976
CAGTTATA	0.187
AGGTCACA	-0.186
CTATTGTA	0.355
AATTTGTA	0.346
ACAGATAC	0.252
CGTAGGCA	-0.0837

Sequence	binding signal [E-score]
ATCTATCG	0.313
AATAGGGT	0.0409
CGCCACCG	-0.0411
AGTAGTGA	0.121
AGAACGCC	0.0453
CATTGCTA	0.118
CCCTTCGC	-0.198
TGCTGGAA	-0.107
CGACGACC	-0.148
AAAGGTAG	0.316
CGCTTTCC	-0.13
ATCTGTAG	0.37
GTCACAAA	0.0798
CGAAACTA	0.425
GTACCTAA	0.155
GCTTACAC	-0.028
CTAAGTTA	0.291
CGACTACC	0.000144
CATATATA	0.353
ACACAACT	0.0324
AATTTCGC	0.151
AACTTATC	0.168
CGGATACC	0.0204
CGTAGAAA	0.338
AAAAGACG	0.0272

Sequence	binding signal [E-score]
AATGTAAG	0.112
ATACTATA	0.365
ATTCGACC	-0.138
AATAGATA	0.32
AGCTAGAA	0.322
CCACAATA	0.2
CTACTTTA	0.337
TATAGTGA	0.199
AATTCTAC	0.421
TTATATAA	0.384
AAACTACG	0.387
ATACACAT	0.214
TATTTAGA	0.0799
ACACACCC	-0.0492
AGTAGTTG	0.393
GACGTATA	0.174
GTGTACTA	0.16
AGTTGAAC	-0.0218
TACGACAA	0.151
ATAATATA	0.435
GCTTGAAC	-0.0848
GGCAAAGA	-0.188
AACAACAA	0.1
ACTATACT	0.0926
CCATTAAA	-0.149

Sequence	binding signal [E-score]
ATATACAA	0.365
ATTGTCCG	-0.0512
AAAGGATG	-0.047
AACTAAAG	-0.0536
AGTTCTAT	0.242
TCCGGAGA	-0.0285
GTATTAGA	0.171
CAAAATAA	0.0411
ACGATGCT	0.0784
GTACTTTA	0.344
ATTCTATC	0.414
TAACGTTA	0.339
AGTGCACT	0.024
AAAATACC	0.357
AAAATTAC	0.327
CTAGTTGA	0.2
AACTACAT	0.364
GCCTTCGC	-0.0744
ATTTGCTG	-0.0116
TATTAATA	0.352
ATTTCTAG	0.366
CGCTAATA	0.286
GGAAACCA	-0.105
ATTCAGTC	0.00215
ACTCCTTA	0.00627

Sequence	binding signal [E-score]
GAAATTGC	0.239
TTAGCTAA	0.263
AGTAGTAT	0.368
TAAATTTA	0.405
TATGTACA	0.345
CTTTAACA	0.072
GAGCTCGA	0.0407
TAATTAGA	0.324
TCTGGGAA	0.0446
AATAGAAC	0.151
AATTGTAC	0.211
ATTAATAA	0.234
CTAGTTTA	0.378
TGCTACCA	0.099
GACTATTA	0.165
CACCGATA	0.152
GATGCAGC	-0.0978
AGTAAAAC	0.246
ACAACCAC	-0.126
GGTAGAGA	0.173
GTAGATTA	0.344
CAGACGGA	-0.1
GATTTATA	0.304
TGACTCCA	-0.0987
AACATACT	0.0962
